Experimental data published in PubChem BioAssay (Tox21).
“And” between values parts separate entries of the source, which are not always exact repeats. Equal entries are not always repeated. Records with an inconclusive call do not appear. The source made the active and inactive calls. Unless noted, calls follow the shape of the dose curve; as a rule, active = well fitted curve in the direction sought with a large enough effect in the repeat runs; inconclusive = weak or mixed curves; inactive = no such curve, though single readings can be large; an effect the other way counts as inactive or inconclusive.

Columns and labels:
[1] = qHTS assay to identify small molecule antagonists of the thyroid receptor (TR) signaling pathway (AID 743065); also: nearly all actives have a fitted effect of over 55% in size; also: potency is read from the fitted curve at half-maximal effect
In short: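 GH3.TRE-Luc rat pituitary cells carrying two TR response elements driving luciferase were plated for 4 h, given compound plus 1 nM T3 (final), and incubated 23.5 h at 37 C. ONE-Glo luminescence measured reporter inhibition; CellTiter-Fluor fluorescence tracked cytotoxicity.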

[2] = test system: thyroid hormone receptor (rat, GH3 cells); experiment: qHTS assay to identify small molecule agonists of the thyroid receptor (TR) signaling pathway (AID 743066; calls by dose curve)
[3] = target: Estrogen receptor (Homo sapiens) (UniProt P03372); experiment: qHTS assay to identify small molecule antagonists of the estrogen receptor alpha (ER-alpha) signaling pathway (AID 743069; active = well fitted curve in the direction sought with a large enough effect in the signal ratio in the repeat runs, not every such curve was filed as active; the % refers to the signal ratio)
Sequence of Estrogen receptor (Homo sapiens) (P03372 whole entry, looked up): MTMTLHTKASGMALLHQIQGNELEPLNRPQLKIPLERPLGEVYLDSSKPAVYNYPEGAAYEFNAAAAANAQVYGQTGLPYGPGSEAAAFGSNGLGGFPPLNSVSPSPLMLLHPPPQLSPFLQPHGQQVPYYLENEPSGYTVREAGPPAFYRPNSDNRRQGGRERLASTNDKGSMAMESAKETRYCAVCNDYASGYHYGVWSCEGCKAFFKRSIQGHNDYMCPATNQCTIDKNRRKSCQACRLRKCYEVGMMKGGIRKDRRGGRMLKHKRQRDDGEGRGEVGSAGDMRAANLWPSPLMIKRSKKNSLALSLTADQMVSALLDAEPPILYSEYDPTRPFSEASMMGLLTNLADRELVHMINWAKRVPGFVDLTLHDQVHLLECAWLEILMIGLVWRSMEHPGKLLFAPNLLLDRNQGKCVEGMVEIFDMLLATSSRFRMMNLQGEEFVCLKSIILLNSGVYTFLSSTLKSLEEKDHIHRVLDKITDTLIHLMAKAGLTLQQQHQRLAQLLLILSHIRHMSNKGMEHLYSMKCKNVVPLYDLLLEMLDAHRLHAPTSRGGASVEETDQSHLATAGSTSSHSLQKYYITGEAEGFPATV
In short: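 Estradiol-stimulated ER-alpha-UAS-bla HEK293 cells, 18 hr compound exposure at 37C. LiveBLAzer B/G substrate, 2 hr RT, fluorescence read.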

[4] = qHTS assay to identify small molecule antagonists of the estrogen receptor alpha (ER-alpha) signaling pathway - cell viability counter screen (AID 743074; calls by dose curve;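 also: HEK293 cells carrying ER-alpha-UAS-bla reporter stimulated with 17beta-estradiol; nearly all actives have a fitted effect of over 45% in size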; also: potency is read from the fitted curve at half-maximal effect)
[5] = target: Estrogen receptor (Homo sapiens) (UniProt P03372); experiment: qHTS assay to identify small molecule agonists of the estrogen receptor alpha (ER-alpha) signaling pathway (AID 743075; calls by dose curve;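 also: HEK293 GripTite cells with ER-alpha and UAS-driven beta-lactamase reporter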)
[6] = qHTS assay to identify small molecule antagonists of the estrogen receptor alpha (ER-alpha) signaling pathway using the BG1 cell line - cell viability counter screen (AID 743081);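 also: compound given together with 17beta-estradiol as the ER stimulus; nearly all actives have a fitted effect of over 45% in size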; also: potency is read from the fitted curve at half-maximal effect
[7] = qHTS assay to identify aromatase inhibitors - cell viability counter screen (AID 743084);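 also: cells stimulated with testosterone during compound exposure; nearly all actives have a fitted effect of over 55% in size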; also: potency is read from the fitted curve at half-maximal effect
[8] = qHTS assay to identify small molecule that activate the aryl hydrocarbon receptor (AhR) signaling pathway - cell viability counter screen (AID 743086); also: nearly all actives have a fitted effect of over 45% in size; also: potency is read from the fitted curve at half-maximal effect
In short: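 HepG2-AhR-luc (HG2L7.5c1) cells, 4000/well, were preincubated 5 h at 37C, exposed to compound in qHTS format for 24 hr at 37C, then given CellTiter-Fluor for 30 min; viability was read as fluorescence in the reporter wells.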

[9] = target: Peroxisome proliferator-activated receptor gamma (Homo sapiens) (UniProt P37231); experiment: qHTS assay to identify small molecule agonists of the peroxisome proliferator-activated receptor gamma (PPARg) signaling pathway (AID 743094; active = well fitted activation curve with a large enough effect in the signal ratio in the repeat runs, not every such curve was filed as active; the % refers to the signal ratio)
Sequence of Peroxisome proliferator-activated receptor gamma (Homo sapiens) (P37231 whole entry, looked up): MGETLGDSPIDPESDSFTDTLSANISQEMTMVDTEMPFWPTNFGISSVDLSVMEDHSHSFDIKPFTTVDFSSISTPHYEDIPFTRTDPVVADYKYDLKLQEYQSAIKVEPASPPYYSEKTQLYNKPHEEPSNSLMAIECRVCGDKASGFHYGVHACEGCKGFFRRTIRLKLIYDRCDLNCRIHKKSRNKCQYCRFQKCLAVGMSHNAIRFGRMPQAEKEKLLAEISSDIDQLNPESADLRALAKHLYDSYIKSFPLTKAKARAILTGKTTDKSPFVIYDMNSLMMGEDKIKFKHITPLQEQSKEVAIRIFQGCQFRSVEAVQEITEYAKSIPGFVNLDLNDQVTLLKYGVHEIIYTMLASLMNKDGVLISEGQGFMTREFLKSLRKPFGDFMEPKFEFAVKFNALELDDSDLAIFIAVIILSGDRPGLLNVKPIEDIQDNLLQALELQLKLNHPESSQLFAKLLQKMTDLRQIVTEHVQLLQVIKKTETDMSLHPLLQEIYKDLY
In short: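 GeneBLAzer PPARg UAS-bla HEK293H cells carrying a stably integrated beta-lactamase reporter were pre-incubated 5 h at 37C, then exposed to compounds in DMSO for 17 h at 37C; LiveBLAzer B/G FRET substrate was added for 1 h at room temperature and fluorescence read.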

[10] = qHTS assay to identify small molecule antagonists of the peroxisome proliferator-activated receptor gamma (PPARg) signaling pathway - cell viability counter screen (AID 743194); also: nearly all actives have a fitted effect of over 55% in size
In short: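 PPARg-UAS-bla HEK293H cells were plated, rested 5 h at 37 C, then treated with compounds plus rosiglitazone (50 nM final) for 17 h at 37 C; viability was then read by CellTiter-Glo luminescence after 30 min at room temperature.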

[11] = qHTS assay for small molecule agonists of the antioxidant response element (ARE) signaling pathway (AID 743202; active = well fitted activation curve with a large enough effect in the signal ratio in the repeat runs, not every such curve was filed as active; the % refers to the signal ratio; also: potency is read from the fitted curve at half-maximal effect)
In short: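 Compounds delivered in DMSO to ARE-bla HepG2 cells (2,000 cells/well, pre-incubated 5 h) and left 16 h at 37 C. LiveBLAzer B/G FRET substrate then added for 2 h at RT before fluorescence reading.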

[12] = qHTS assay for small molecule agonists of the antioxidant response element (ARE) signaling pathway - cell viability counter screen (AID 743203; calls by dose curve; also: nearly all actives have a fitted effect of over 55% in size; also: potency is read from the fitted curve at half-maximal effect)
In short: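 CellSensor ARE-bla HepG2 cells, 2,000 per well, rested 5 hrs at 37C/5% CO2, then exposed to compound in DMSO for 16 hrs; viability read as CellTiter-Glo luminescence after 30 min at room temperature, in the reporter wells.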

[13] = qHTS assay to identify small molecule antagonists of the thyroid receptor (TR) signaling pathway - cell viability counter screen (AID 743064); also: nearly all actives have a fitted effect of over 50% in size; also: potency is read from the fitted curve at half-maximal effect
In short: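 Viability of T3-stimulated (1 nM final) GH3.TRE-Luc cells is measured by CellTiter-Fluor fluorescence after 23.5 h compound exposure at 37 °C plus 30 min reagent incubation.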

[14] = target: Aromatase (Homo sapiens) (UniProt P11511); experiment: qHTS assay to identify aromatase inhibitors (AID 743083); also: nearly all actives have a fitted effect of over 55% in size; also: potency is read from the fitted curve at half-maximal effect
Sequence of Aromatase (Homo sapiens) (P11511 whole entry, looked up): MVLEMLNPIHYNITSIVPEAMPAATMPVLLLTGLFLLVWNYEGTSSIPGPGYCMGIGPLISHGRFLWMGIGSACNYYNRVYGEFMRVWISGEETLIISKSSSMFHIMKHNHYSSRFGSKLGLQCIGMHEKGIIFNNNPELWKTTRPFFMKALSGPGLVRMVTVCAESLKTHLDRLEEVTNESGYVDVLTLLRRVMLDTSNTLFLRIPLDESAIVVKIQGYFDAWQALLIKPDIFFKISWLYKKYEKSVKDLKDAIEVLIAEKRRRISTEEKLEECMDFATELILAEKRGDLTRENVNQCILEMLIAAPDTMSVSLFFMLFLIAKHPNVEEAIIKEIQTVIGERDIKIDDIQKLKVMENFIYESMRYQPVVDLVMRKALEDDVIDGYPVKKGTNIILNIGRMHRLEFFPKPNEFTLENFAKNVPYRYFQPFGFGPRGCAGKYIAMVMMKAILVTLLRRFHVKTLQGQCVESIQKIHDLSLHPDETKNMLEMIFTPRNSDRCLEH

[15] = qHTS assay for small molecule activators of the heat shock response signaling pathway - cell viability counter screen (AID 743209); also: nearly all actives have a fitted effect of over 50% in size
In short: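 CellSensor HSE-bla HeLa cells, plated overnight at 37 C/5% CO2, were exposed to compounds in DMSO for 5 h at 37 C. Viability was then read in the same wells by CellTiter-Glo luminescence after 30 min at room temperature.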

[16] = qHTS assay for small molecule activators of the heat shock response signaling pathway (AID 743210; active = well fitted activation curve with a large enough effect in the signal ratio in the repeat runs, with a control signal flat, not every such curve was filed as active; the % refers to the signal ratio;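 also: HeLa cells with beta-lactamase reporter driven by heat shock elements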)
In short: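 Reporter gene assay: HeLa cells stably bearing an HSE-bla construct, compound treatment 5 h at 37 C, LiveBLAzer substrate 2.5 h at RT, fluorescence intensity.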

[17] = target: Estrogen receptor (Homo sapiens) (UniProt P03372); experiment: qHTS assay to identify small molecule agonists of the estrogen receptor alpha (ER-alpha) signaling pathway using the BG1 cell line (AID 743079); details: BG1Luc4E2 cells, ERE-luciferase agonist, 22 h; activation: at 70.3 µM (top of the series); also: nearly all actives have a fitted effect of over 20% in size; also: potency is read from the fitted curve at half-maximal effect
[18] = qHTS assay to identify small molecule antagonists of the estrogen receptor alpha (ER-alpha) signaling pathway using the BG1 cell line (AID 743080; calls by dose curve;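 also: BG1 cells stimulated with 17beta-estradiol alongside compound; nearly all actives have a fitted effect of over 25% in size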)
In short: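 BG1-Luc-4E2 cells (endogenous full-length ER-alpha, 4xERE luciferase) hormone-starved 5 days in charcoal-stripped FBS, plated 4,000/well for 24 h, then compound plus 17beta-estradiol for 21.5 h at 37 C; ONE-Glo luminescence read.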

[19] = target: Aryl hydrocarbon receptor (Homo sapiens) (UniProt P35869); experiment: qHTS assay to identify small molecule that activate the aryl hydrocarbon receptor (AhR) signaling pathway (AID 743085); also: nearly all actives have a fitted effect of over 15% in size; also: potency is read from the fitted curve at half-maximal effect;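 as to activation: HG2L7.5c1 human HepG2 liver cells with stably integrated DRE-driven firefly reporter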
Sequence of Aryl hydrocarbon receptor (Homo sapiens) (P35869 whole entry, looked up): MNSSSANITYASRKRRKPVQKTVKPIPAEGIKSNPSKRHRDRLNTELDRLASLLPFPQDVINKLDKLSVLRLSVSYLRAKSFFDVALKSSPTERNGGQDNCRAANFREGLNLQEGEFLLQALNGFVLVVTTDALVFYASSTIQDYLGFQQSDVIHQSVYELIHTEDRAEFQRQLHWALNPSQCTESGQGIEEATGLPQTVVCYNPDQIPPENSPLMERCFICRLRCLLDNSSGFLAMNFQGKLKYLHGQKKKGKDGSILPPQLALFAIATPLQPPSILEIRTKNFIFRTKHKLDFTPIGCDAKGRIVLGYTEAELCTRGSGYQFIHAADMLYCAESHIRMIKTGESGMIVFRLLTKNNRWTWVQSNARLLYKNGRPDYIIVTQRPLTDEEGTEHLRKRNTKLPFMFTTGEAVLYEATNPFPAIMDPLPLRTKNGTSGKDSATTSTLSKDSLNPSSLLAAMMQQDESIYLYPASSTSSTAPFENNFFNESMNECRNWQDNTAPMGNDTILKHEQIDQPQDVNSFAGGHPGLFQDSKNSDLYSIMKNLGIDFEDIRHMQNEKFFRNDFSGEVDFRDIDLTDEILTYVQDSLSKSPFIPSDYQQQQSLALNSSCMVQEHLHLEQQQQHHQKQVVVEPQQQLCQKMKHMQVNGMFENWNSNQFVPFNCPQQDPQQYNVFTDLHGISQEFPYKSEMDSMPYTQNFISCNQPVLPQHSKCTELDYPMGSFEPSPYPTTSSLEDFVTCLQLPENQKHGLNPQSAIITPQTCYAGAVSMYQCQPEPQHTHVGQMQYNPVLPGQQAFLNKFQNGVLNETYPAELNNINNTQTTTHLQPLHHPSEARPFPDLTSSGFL
In short: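 A multiplexed format paired cell viability (CellTiter-Fluor fluorescence) with AhR-dependent luciferase output (ONE-Glo luminescence) in the same wells of HepG2 DRE-luc cells after 24 h compound exposure at 37C.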

[20] = target: Peroxisome proliferator-activated receptor gamma (Homo sapiens) (UniProt P37231); experiment: qHTS assay to identify small molecule antagonists of the peroxisome proliferator-activated receptor gamma (PPARg) signaling pathway (AID 743191; calls by dose curve; also: nearly all actives have a fitted effect of over 30% in size)
In short: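 GeneBLAzer PPARg UAS-bla HEK293H cells carrying a UAS-driven beta-lactamase reporter were plated at 3000 cells/well, preincubated 5 h at 37C, then given compound for 17 h at 37C; LiveBLAzer B/G FRET substrate was read after 1 h at room temperature.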

Measured: Potency

Nc1ccc(Cl)cc1[N+](=O)[O-]
not listed: [13] | [14] | [15] | [16] | [17] | [18] | [19] | [20]
inactive: all other assays above

C[C@@H]1C[C@H]2[C@@H]3CCC4=CC(=O)C=C[C@]4(C)[C@@]3(F)[C@@H](O)C[C@]2(C)[C@H]1C(=O)CO
not listed: [1] | [3] | [5] | [11] | [17] | [18] | [19] | [20]
inactive: all other assays above

Cc1ccc(S)cc1
not listed: [1] | [2] | [3] | [4] | [16]
inactive: all other assays above

CCOC(=O)OCC
not listed: [13]
inactive: all other assays above

O=C(OCCOCCO)c1ccccc1Nc1cccc(C(F)(F)F)c1
not listed: [8] | [11] | [13] | [19] | [20]
inactive: all other assays above

Cc1cc(OI)c(C(C)C)cc1-c1cc(C(C)C)c(OI)cc1C
inactive: [13] | [2] | [4] | [6] | [14] | [7] | [8] | [10] | [11] | [12] | [15]

CC(C)CCCCCCOC(=O)CCCCC(=O)OCCCCCCC(C)C
not listed: [11] | [13] | [19]
inactive: all other assays above

O=C(CCCN1CCC(O)(c2ccc(Br)cc2)CC1)c1ccc(F)cc1
active: [1] 10.1 µM | [12] 29.8 µM
not listed: [11] | [13] | [15] | [19] | [20]
inactive: all other assays above

CC(C)(C)CC(C)(C)c1ccc(OCCO)cc1
inactive: [4] | [5] | [9] | [20] | [10] | [12]
active: [13] 11.9 µM and 60.8 µM | [6] 24.2 µM | [14] 26.6 µM and 43 µM | [7] 33.5 µM and 30.5 µM

O=C(/C=C/c1ccccc1)OCCCc1ccccc1
active: [17] 27.3 µM
not listed: [1] | [2] | [4] | [9] | [11] | [18] | [19] | [20]
inactive: all other assays above

C/C=C/C=C/CCCCCCCO
active: [1] 61.1 µM
not listed: [7] | [11] | [13] | [15] | [16] | [20]
inactive: all other assays above

O=C(O)c1ccc(CO)o1
not listed: [3] | [5] | [13] | [17] | [18]
inactive: all other assays above

CC1(C)C2=CCCC(C)(C)[C@]23CC[C@H]1C3
inactive: [13] | [2] | [4] | [6] | [7] | [8] | [9] | [20] | [10] | [12] | [16]

c1cc[c]([Bi]([c]2ccccc2)[c]2ccccc2)cc1
active: [1] 54.5 µM | [17] 21.7 µM
not listed: [9] | [11] | [13] | [16] | [19] | [20]
inactive: all other assays above

CCC(C)(C)C1CCC(O)CC1 (stereo unspecified)
not listed: [13] | [17] | [18] | [20]
inactive: all other assays above

CCCOC(=O)c1ccc(N)cc1
not listed: [3] | [11] | [13] | [17] | [18] | [19] | [20]
inactive: all other assays above

C=CC(C)=CCC=C(C)C
not listed: [1] | [3] | [5] | [11] | [16] | [17] | [18] | [20]
inactive: all other assays above

CCCCC(=O)O[C@]1(C(=O)CO)[C@@H](C)C[C@H]2[C@@H]3CCC4=CC(=O)C=C[C@]4(C)[C@@]3(F)[C@@H](O)C[C@@]21C
active: [1] 61.1 µM
not listed: [3] | [11] | [13] | [17] | [18] | [19]
inactive: all other assays above

CC(C)C(=O)O
not listed: [7] | [13] | [17]
inactive: all other assays above

COc1ccccc1N=Nc1c(S(=O)(=O)O)cc2cc(S(=O)(=O)O)cc(NC(C)=O)c2c1O
inactive: [2] | [4] | [9] | [20] | [10] | [11] | [12] | [15] | [16]
active: [13] 32.3 µM | [6] 28.8 µM | [7] 20.4 µM | [8] 22.9 µM

CCCCCCCCCCCC(=O)[O][Sn]([CH2]CCC)([CH2]CCC)[O]C(=O)CCCCCCCCCCC
active: [11] 2.11 µM
inactive: [13] | [2] | [4] | [14] | [7] | [19] | [8] | [9]

CCCCCCCC/C=C\CCCCCCCC(=O)OC
not listed: [3] | [5] | [13] | [17] | [18]
inactive: all other assays above

C=C(C)C(=O)OCCOC(=O)CC(C)=O
not listed: [3] | [5] | [10] | [13] | [17] | [18]
inactive: all other assays above

O=C(N/N=C/c1ccc([N+](=O)[O-])o1)c1ccc(O)cc1
inactive: [13] | [2] | [4] | [5] | [19] | [9] | [15] | [16]
active: [14] 10.1 µM | [8] 11.4 µM | [12] 23.7 µM

CCCCCCCCCCCC[N+](C)(C)CCCS(=O)(=O)[O-]
active: [1] 24.6 µM | [4] 49.6 µM
not listed: [13] | [15] | [18]
inactive: all other assays above

CCCCC/C(=C\c1ccccc1)CO
active: [13] 48 µM | [14] 30.3 µM
inactive: [2] | [4] | [6] | [19] | [8] | [9] | [11] | [12] | [15] | [16]

CC(C)(C)C(=O)C(Oc1ccc(Cl)cc1)n1ccnc1 (stereo unspecified)
active: [14] 11.9 µM | [19] 23.7 µM
not listed: [9] | [13] | [16] | [20]
inactive: all other assays above

NC(=O)Nc1ccc(Cl)c(Cl)c1
inactive: [13] | [2] | [4] | [6] | [14] | [7] | [8] | [9] | [10] | [15] | [16]

CCCCCCCCCCCC[N+](C)(C)CC(=O)[O-]
active: [1] 54.5 µM
not listed: [3] | [11] | [12] | [13]
inactive: all other assays above

Cc1cc(O)c2c(O)c3c(O)cccc3cc2c1
active: [19] 2.66 µM | [11] 11.9 µM
not listed: [1] | [3] | [5] | [9] | [17] | [18] | [20]
inactive: all other assays above

c1ccc(COCc2ccccc2)cc1
not listed: [13] | [18]
inactive: all other assays above

CC(=O)Nc1ccc(N)cc1
not listed: [13] | [16] | [18] | [19]
inactive: all other assays above

Cc1cc(S(=O)(=O)O)ccc1N=Nc1c(O)ccc2ccccc12
active: [13] 17.2 µM | [6] 30.6 µM | [7] 27.3 µM | [8] 24.3 µM
not listed: [1] | [3] | [5] | [17] | [18] | [19]
inactive: all other assays above

O=C(CCC1CCN(Cc2ccccc2)CC1)c1ccc2c(c1)NCCCC2
active: [1] 11.9 µM | [19] 23.7 µM | [11] 23.7 µM
inactive: [2] | [3] | [5] | [9] | [20] | [10] | [12] | [15] | [16]
